Compound activity: PubChem BioAssay, several laboratories
Hits are enriched below; roughly 1.3% of the tested compounds scored in any of these assays.
14-3-3 Bad PPI = inhibitors of 14-3-3 zeta/Bad binding, primary screen, biochemical, TR-FRET, bovine 14-3-3 zeta; AID 781, 2007; 14-3-3 protein zeta/delta (Bos taurus), P63103; TR-FRET 14-3-3zeta/Dy647-pBad peptide displacement, 1 h; inhibition, % at 21.7 µM; 220,000 compounds, 0.71% hits;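 active = inhibition above about 70%, limit read from the data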;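 note: 0% = full 14-3-3 plus peptide FRET controls and 100% = background without 14-3-3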
Target sequence (P63103 whole entry, looked up): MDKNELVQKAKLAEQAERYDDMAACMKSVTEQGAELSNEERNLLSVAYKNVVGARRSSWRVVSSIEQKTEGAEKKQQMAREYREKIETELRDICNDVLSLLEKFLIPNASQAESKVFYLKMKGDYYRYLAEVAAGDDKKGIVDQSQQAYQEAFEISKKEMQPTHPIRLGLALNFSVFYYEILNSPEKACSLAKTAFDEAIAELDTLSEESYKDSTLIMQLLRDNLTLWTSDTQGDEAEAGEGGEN
SUMO HTRF inh = inhibitors of in vitro SUMOylation cascade, primary screen, biochemical, HTRF, uHTS | SUMO-conjugating enzyme UBC9 (Homo sapiens), P63279 | AID 2006, 2009 | inhibition, % at 35 µM | 290,000 compounds, 0.36% hits | HTRF SUMOylation assay, SAE1/SAE2 + UBC9; in the data active = inhibition above about 50%, passing the limit was not always enough
Target sequence (P63279 whole entry, looked up): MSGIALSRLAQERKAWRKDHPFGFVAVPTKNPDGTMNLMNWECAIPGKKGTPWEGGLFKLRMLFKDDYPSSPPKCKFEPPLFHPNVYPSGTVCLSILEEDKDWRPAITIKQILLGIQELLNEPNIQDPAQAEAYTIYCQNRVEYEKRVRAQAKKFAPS
eIF4E-4G inh = eIF4E–eIF4G protein interaction inhibitors, primary screen, biochemical, uHTS, TR-FRET, eIF4GI fragment | Eukaryotic translation initiation factor 4E (Mus musculus) + Eukaryotic translation … | TR-FRET eIF4E-eIF4GI(517-606) binding, 2 h | inhibition, % at 21.7 µM | 220,000 compounds, 0.37% hits;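 note: 0% = full FRET control wells and 100% = background wells lacking eIF4GI fragment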
p47phox inh = p47phox/p22phox peptide binding inhibitors, primary screen, biochemical, uHTS, NADPH oxidase regulatory subunit; 220,000 compounds, 0.53% hits; Neutrophil cytosol factor 1 (Homo sapiens), P14598; inhibition, % at 24.7 µM; AID 1274, 2008; fluorescence polarization, 2 h;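 note: 0% = p47phox with labelled peptide and 100% = labelled peptide alone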
Numbers without * were called inactive; [ ] = remark or other dose.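 Rule for the calls, unless noted: active = inhibition above about 30% (limit read from the data); inactive = the rest.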

Results for Oc1c(Br)cc(Br)cc1/C=N/NC(=S)N[C@H]1CC2C=CC1C2 (some centres not stated) ?
14-3-3 Bad PPI: -8.1; SUMO HTRF inh: 57.8*; eIF4E-4G inh: 6.8; p47phox inh: -1.4

What do the screens show for `O=C(NCCN1CCOCC1)c1cc2n(n1)C(C(F)(F)F)CC(c1ccc(F)cc1)N2` (configuration not stated)?
14-3-3 Bad PPI: 8.4; SUMO HTRF inh: 17.8; eIF4E-4G inh: 3.4; p47phox inh: -5.5

How did Cc1ccnc(NCc2ccc(Cl)cc2)c1 do in these assays?
SUMO HTRF inh: -5.5

How did O=C(Cn1c2ccc(F)cc2c2nc3n(c(=O)c21)CCS3)Nc1ccccc1C(F)(F)F do in these assays?
14-3-3 Bad PPI: 81.1*; SUMO HTRF inh: -1.0; eIF4E-4G inh: 18.4; p47phox inh: 10.3

What do the screens show for `O=C(/C=C/c1cccs1)Nc1nc(-c2ccccc2)cs1`?
14-3-3 Bad PPI: 3.1; SUMO HTRF inh: -5.2; eIF4E-4G inh: 3.2; p47phox inh: -20.6

What do the screens show for `Cc1cc(C)cc(C(=O)NN2CCN(C)CC2)c1`?
14-3-3 Bad PPI: 5.7; SUMO HTRF inh: 0.5; eIF4E-4G inh: 1.1; p47phox inh: 8.4

Results for COc1cc(/C=C2\CC/C(=C\c3cc(OC)c(O)c(OC)c3)C2=O)cc(OC)c1O ?
14-3-3 Bad PPI: -3.1; SUMO HTRF inh: 30.1; eIF4E-4G inh: 40.0*[fluorescence artefact?]; p47phox inh: -49.1

How did COc1ccc(NC(=O)c2ccc(Cl)nc2)cc1S(=O)(=O)N1CCCCC1 do in these assays?
14-3-3 Bad PPI: 91.1*; SUMO HTRF inh: -4.2; eIF4E-4G inh: -3.4; p47phox inh: -9.4

How did CCCNC(=O)c1ccc2c(=O)n(Cc3ccco3)c(=S)[nH]c2c1 do in these assays?
14-3-3 Bad PPI: -4.7; SUMO HTRF inh: 63.6*; eIF4E-4G inh: -7.0; p47phox inh: -16.0

What do the screens show for `CCOC(=O)c1sc(=NC(=O)c2c(F)cccc2F)n(C)c1C`?
SUMO HTRF inh: 4.9

What do the screens show for `COCCn1nnnc1C(c1ccccc1)N1CCN(C)CC1` (configuration not stated)?
14-3-3 Bad PPI: 72.4*; SUMO HTRF inh: 6.8; eIF4E-4G inh: -6.0; p47phox inh: -5.4

Results for O=C1c2ccccc2C(=O)N1/N=C/c1ccc(O)c(O)c1O ?
14-3-3 Bad PPI: 49.7; SUMO HTRF inh: 71.5*; eIF4E-4G inh: 98.4*; p47phox inh: -3.4

What do the screens show for `CCCCn1c(NC(=O)c2ccco2)c(S(=O)(=O)c2ccc(C)cc2)c2nc3ccccc3nc21`?
14-3-3 Bad PPI: 6.5; SUMO HTRF inh: 100.2*; eIF4E-4G inh: 4.8; p47phox inh: -28.8

How did Cc1c(Cl)cccc1NC(=O)Nc1c(C)n(C)n(-c2ccccc2)c1=O do in these assays?
SUMO HTRF inh: 11.8

What do the screens show for `CC1=CC2=NC(=O)/C(=C\c3cc(C)n(-c4ccccc4F)c3C)C(=N)N2O1`?
14-3-3 Bad PPI: -26.4; SUMO HTRF inh: 19.3; eIF4E-4G inh: -4.7; p47phox inh: -42.9

What do the screens show for `O=C(Nc1cccc(C(=O)O)c1)/C(=C\c1ccccc1)NC(=O)c1cccc2ccccc12`?
14-3-3 Bad PPI: -9.8; SUMO HTRF inh: 24.6; eIF4E-4G inh: -2.5; p47phox inh: 122.2*

Results for Clc1ccccc1Cc1noc(CN2CCN(c3cnccn3)CC2)n1 ?
14-3-3 Bad PPI: -2.3; SUMO HTRF inh: 6.3; eIF4E-4G inh: -0.7; p47phox inh: 31.6*

Results for Cc1ccc(C(=O)NC2c3ccccc3-c3ccccc32)cc1 ?
14-3-3 Bad PPI: 5.0; SUMO HTRF inh: 33.6; eIF4E-4G inh: -3.3; p47phox inh: -12.5

What do the screens show for `O=C(Nc1ccccc1)c1sc(N2CCOCC2)nc1-c1ccccc1`?
14-3-3 Bad PPI: 3.3; SUMO HTRF inh: 3.2; eIF4E-4G inh: -2.2; p47phox inh: 1.9

Results for c1cc(Nc2ncnc3sc4c(c23)CCC4)ccn1 ?
14-3-3 Bad PPI: -4.6; SUMO HTRF inh: 53.6*; eIF4E-4G inh: -3.1; p47phox inh: -11.3

How did CC1CCN(C(=O)Cn2c(=O)n(-c3ccc(F)cc3)c(=O)c3sccc32)CC1 do in these assays?
14-3-3 Bad PPI: -7.2; SUMO HTRF inh: 5.3; eIF4E-4G inh: 3.7; p47phox inh: -4.4

Results for COc1ccc(N(CC(=O)N2CCN(c3ccccc3)CC2)S(=O)(=O)c2c(C)noc2C)cc1 ?
14-3-3 Bad PPI: 0.4; SUMO HTRF inh: 6.1; eIF4E-4G inh: 4.3; p47phox inh: -12.8

What do the screens show for `CCOC(=O)/C(C)=C1\NC(C)(C)Cc2ccccc21`?
14-3-3 Bad PPI: 33.3; SUMO HTRF inh: -5.7; eIF4E-4G inh: 1.2; p47phox inh: 62.1*
